# Test results as given in the supplement of paper PMC8728848.
# Shown is part of a subset that was picked to be rich in the strongest signals.
# B1: XTP3-B-MRH2 (Homo sapiens), Q96DZ1 (protein)
# chain: EFLSGSYCFRGGVGWWKYEFCYGKHVHQYHEDKDSGKTSVVVGTWNQEEHIEWAKKNTARAYHLQDDGTQTVRMVSHFYGNGDICDITDKPRQVTVKLKCKESDSPHAVTVYMLEPHSCQYILGVESPVICKILDTA
# Assays:
# Assay in all cases: glycan array binding signal (z-score within array); higher = stronger binding
# Details in all cases: glycan notation: IUPAC condensed, linker removed
# [1] = molecular target: Fuc(a1-2)Gal(b1-3)[Fuc(a1-4)]GlcNAc(b1-3)[Fuc(a1-3)[Gal(b1-4)]GlcNAc(b1-6)]Gal(b1-4)Glc
# Method in brief: (§1)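 Arrays were curated from the Consortium for Functional Glycomics database, 3228 in total, and kept only where the protein sequence was available. Binding is expressed as a within-array Z-score. This score was averaged across arrays of the same protein sequence at different concentrations or buffers and across linkers, and negative values can be read as non-binding.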
# [2] = molecular target: Fuc(a1-2)Gal(b1-4)Fuc(a1-3)]GlcNAc(b1-2)Man(a1-3)[Fuc(a1-2)Gal(b1-4)[Fuc(a1-3)]GlcNAc(b1-2)Man(a1-6)]Man(b1-4)GlcNAc(b1-4)GlcNAc
# Method in brief: as §1
# [3] = molecular target: Fuc(a1-2)Gal(b1-4)[Fuc(a1-3)]GlcNAc(b1-3)Gal(b1-4)[Fuc(a1-3)]GlcNAc
# Method in brief: as §1
# Fuc(a1-2)Gal6S(b1-4)Glc = molecular target: Fuc(a1-2)Gal6S(b1-4)Glc
# Method in brief: as §1
# [4] = molecular target: Fuc(a1-2)[Gal(a1-3)]Gal(b1-3)GlcNAc(b1-2)Man(a1-3)[Fuc(a1-2)[Gal(a1-3)]Gal(b1-3)GlcNAc(b1-2)Man(a1-6)]Man(b1-4)GlcNAc(b1-4)GlcNAc
# Method in brief: as §1
# [5] = molecular target: Fuc(a1-2)[Gal(a1-3)]Gal(b1-4)Glc
# Method in brief: as §1
# [6] = molecular target: Fuc(a1-2)[Gal(a1-3)]Gal(b1-4)GlcNAc(b1-2)Man(a1-3)[Fuc(a1-2)[Gal(a1-3)]Gal(b1-4)GlcNAc(b1-2)Man(a1-6)]Man(b1-4)GlcNAc(b1-4)GlcNAc
# Method in brief: as §1
# [7] = molecular target: Fuc(a1-2)[GalNAc(a1-3)]Gal(b1-4)[Fuc(a1-3)]GlcNAc
# Method in brief: as §1
# [8] = molecular target: Fuc(a1-3)[Gal(b1-4)]GlcNAc(b1-3)Gal(b1-3)[Fuc(a1-4)]GlcNAc
# Method in brief: as §1
# [9] = molecular target: Fuc(a1-3)[Gal(b1-4)]GlcNAc(b1-3)GalNAc
# Method in brief: as §1
# [10] = molecular target: Fuc(a1-3)[Gal(b1-4)]GlcNAc6S
# Method in brief: as §1
# Fuc(a1-4)GlcNAc = molecular target: Fuc(a1-4)GlcNAc
# Method in brief: as §1
# Fuc(b1-3)GlcNAc = molecular target: Fuc(b1-3)GlcNAc
# Method in brief: as §1
# [11] = molecular target: Gal(a1-4)Gal(b1-3)GlcNAc(b1-2)Man(a1-3)[Gal(a1-4)Gal(b1-3)GlcNAc(b1-2)Man(a1-6)]Man(b1-4)GlcNAc(b1-4)GlcNAc
# Method in brief: as §1
# Gal(b1-2)Gal = molecular target: Gal(b1-2)Gal
# Method in brief: as §1
# [12] = molecular target: Gal(b1-3)GalNAc(a1-3)[Fuc(a1-2)]Gal(b1-4)GlcNAc
# Method in brief: as §1
# [13] = molecular target: Gal(b1-3)GlcNAc(b1-3)Gal(b1-4)Glc
# Method in brief: as §1
# [14] = molecular target: Gal(b1-3)[Fuc(a1-4)]GlcNAc(b1-3)Gal(b1-3)[Fuc(a1-4)]GlcNAc
# Method in brief: as §1
# [15] = molecular target: Gal(b1-3)[Fuc(a1-4)]GlcNAc(b1-6)GalNAc
# Method in brief: as §1
# [16] = molecular target: Gal(b1-4)GlcNAc(b1-2)Man(a1-6)[Man(a1-3)]Man(b1-4)GlcNAc(b1-4)GlcNAc
# Method in brief: as §1
# [17] = molecular target: Gal(b1-4)GlcNAc(b1-3)Gal(b1-4)GlcNAc
# Method in brief: as §1
# [18] = molecular target: Gal(b1-4)GlcNAc(b1-3)Gal(b1-4)GlcNAc(b1-2)Man(a1-3)[Gal(b1-4)GlcNAc(b1-3)Gal(b1-4)GlcNAc(b1-2)Man(a1-6)]Man(b1-4)GlcNAc(b1-4)GlcNAc
# Method in brief: as §1
# [19] = molecular target: Gal(b1-4)GlcNAc(b1-3)Gal(b1-4)GlcNAc(b1-3)Gal(b1-4)GlcNAc(b1-3)Gal(b1-4)GlcNAc(b1-3)Gal(b1-4)GlcNAc(b1-2)[Gal(b1-4)GlcNAc(b1-3)Gal(b1-4)GlcNAc(b1-3)Gal(b1-4)GlcNAc(b1-3)Gal(b1-4)GlcNAc(b1-3)Gal(b1-4)GlcNAc(b1-6)]Man(a1-6)[Gal(b1-4)GlcNAc(b1-3)Gal(b1-4)GlcNAc(b1-3)Gal(b1-4)GlcNAc(b1-3)Gal(b1-4)GlcNAc(b1-3)Gal(b1-4)GlcNAc(b1-2)Man(a1-3)]Man(b1-4)GlcNAc(b1-4)[Fuc(a1-6)]GlcNAc
# Method in brief: as §1
# [20] = molecular target: Gal(b1-4)GlcNAc(b1-3)[GlcNAc(b1-6)]Gal(b1-4)GlcNAc
# Method in brief: as §1
# [21] = molecular target: Gal(b1-4)GlcNAc(b1-6)[Gal(b1-4)GlcNAc(b1-3)]GalNAc
# Method in brief: as §1
# [22] = molecular target: Gal3S(b1-3)[Fuc(a1-4)]GlcNAc
# Method in brief: as §1
# GalNAc(a1-3)GalNAc = molecular target: GalNAc(a1-3)GalNAc
# Method in brief: as §1
# GalNAc(b1-3)GalNAc = molecular target: GalNAc(b1-3)GalNAc
# Method in brief: as §1
# GalNAc(b1-4)Gal(b1-4)Glc = molecular target: GalNAc(b1-4)Gal(b1-4)Glc
# Method in brief: as §1
# GalNAc(b1-4)GlcNAc = molecular target: GalNAc(b1-4)GlcNAc
# Method in brief: as §1
# [23] = molecular target: GalNAc(b1-4)GlcNAc(b1-2)Man(a1-3)[GalNAc(b1-4)GlcNAc(b1-2)Man(a1-6)]Man(b1-4)GlcNAc(b1-4)GlcNAc
# Method in brief: as §1
# [24] = molecular target: GalNAc3S(b1-4)[Fuc(a1-3)]GlcNAc
# Method in brief: as §1
# [25] = molecular target: GlcNAc(b1-2)Man(a1-3)[GlcNAc(b1-2)Man(a1-6)]Man(b1-4)GlcNAc(b1-4)[Fuc(a1-6)]GlcNAc
# Method in brief: as §1
# [26] = molecular target: GlcNAc(b1-2)[GlcNAc(b1-6)]Man(a1-6)[GlcNAc(b1-2)Man(a1-3)]Man(b1-4)GlcNAc(b1-4)GlcNAc
# Method in brief: as §1
# [27] = molecular target: GlcNAc(b1-3)Gal(b1-4)GlcNAc(b1-2)[GlcNAc(b1-3)Gal(b1-4)GlcNAc(b1-6)]Man(a1-6)[GlcNAc(b1-3)Gal(b1-4)GlcNAc(b1-2)Man(a1-3)]Man(b1-4)GlcNAc(b1-4)GlcNAc
# Method in brief: as §1
# [28] = molecular target: Kdn(a2-3)Gal(b1-4)[Fuc(a1-3)]GlcNAc
# Method in brief: as §1
# [29] = molecular target: Neu5Ac(a2-3)Gal(b1-3)GlcNAc(b1-6)GalNAc
# Method in brief: as §1
# [30] = molecular target: Neu5Ac(a2-3)Gal(b1-4)GlcNAc(b1-2)[Neu5Ac(a2-3)Gal(b1-4)GlcNAc(b1-4)]Man(a1-3)[GlcNAc(b1-4)][Neu5Ac(a2-3)Gal(b1-4)GlcNAc(b1-2)[Neu5Ac(a2-3)Gal(b1-4)GlcNAc(b1-6)]Man(a1-6)]Man(b1-4)GlcNAc(b1-4)GlcNAc
# Method in brief: as §1
# [31] = molecular target: Neu5Ac(a2-3)Gal(b1-4)GlcNAc(b1-3)Gal(b1-4)[Fuc(a1-3)]GlcNAc
# Method in brief: as §1
# [32] = molecular target: Neu5Ac(a2-6)Gal(b1-4)GlcNAc(b1-2)Man(a1-6)[Gal(b1-4)GlcNAc(b1-2)Man(a1-3)]Man(b1-4)GlcNAc(b1-4)GlcNAc
# Method in brief: as §1
# [33] = molecular target: Neu5Ac(a2-6)Gal(b1-4)GlcNAc(b1-3)Gal(b1-4)GlcNAc(b1-3)GalNAc
# Method in brief: as §1
# [34] = molecular target: Neu5Ac(a2-6)GlcNAc(b1-4)GlcNAc(b1-4)GlcNAc
# Method in brief: as §1
# [35] = molecular target: Neu5Ac(a2-8)Neu5Ac(a2-8)Neu5Ac
# Method in brief: as §1
# [36] = molecular target: Neu5Ac9Ac(a2-3)Gal(b1-4)GlcNAc
# Method in brief: as §1
# [37] = molecular target: Neu5Gc(a2-8)Neu5Ac(a2-3)Gal(b1-4)GlcNAc
# Method in brief: as §1
# [38] = molecular target: Neu5Gc(a2-8)Neu5Gc(a2-3)Gal(b1-4)GlcNAc
# Method in brief: as §1
binder,measurement,setting,value
B1,glycan array binding signal (z-score),[1],2.32
same,glycan array binding signal (z-score),[2],2.2
same,glycan array binding signal (z-score),[3],-0.464
same,glycan array binding signal (z-score),Fuc(a1-2)Gal6S(b1-4)Glc,0.258
same,glycan array binding signal (z-score),[4],2.72
same,glycan array binding signal (z-score),[5],1.19
same,glycan array binding signal (z-score),[6],2.95
same,glycan array binding signal (z-score),[7],-0.177
same,glycan array binding signal (z-score),[8],-2.1
same,glycan array binding signal (z-score),[9],-0.079
same,glycan array binding signal (z-score),[10],-0.412
same,glycan array binding signal (z-score),Fuc(a1-4)GlcNAc,2.2
same,glycan array binding signal (z-score),Fuc(b1-3)GlcNAc,-0.321
same,glycan array binding signal (z-score),[11],0.355
same,glycan array binding signal (z-score),Gal(b1-2)Gal,-0.575
same,glycan array binding signal (z-score),[12],0.353
same,glycan array binding signal (z-score),[13],0.052
same,glycan array binding signal (z-score),[14],3.38
same,glycan array binding signal (z-score),[15],-0.084
same,glycan array binding signal (z-score),[16],2.47
same,glycan array binding signal (z-score),[17],0.386
same,glycan array binding signal (z-score),[18],3.21
same,glycan array binding signal (z-score),[19],-0.908
same,glycan array binding signal (z-score),[20],0.199
same,glycan array binding signal (z-score),[21],0.934
same,glycan array binding signal (z-score),[22],0.892
same,glycan array binding signal (z-score),GalNAc(a1-3)GalNAc,5.08
same,glycan array binding signal (z-score),GalNAc(b1-3)GalNAc,-1.03
same,glycan array binding signal (z-score),GalNAc(b1-4)Gal(b1-4)Glc,-0.842
same,glycan array binding signal (z-score),GalNAc(b1-4)GlcNAc,2.09
same,glycan array binding signal (z-score),[23],-0.025
same,glycan array binding signal (z-score),[24],0.236
same,glycan array binding signal (z-score),[25],-0.201
same,glycan array binding signal (z-score),[26],1.7
same,glycan array binding signal (z-score),[27],0.276
same,glycan array binding signal (z-score),[28],-0.353
same,glycan array binding signal (z-score),[29],1.44
same,glycan array binding signal (z-score),[30],-1.25
same,glycan array binding signal (z-score),[31],-0.481
same,glycan array binding signal (z-score),[32],-0.687
same,glycan array binding signal (z-score),[33],-0.693
same,glycan array binding signal (z-score),[34],0.385
same,glycan array binding signal (z-score),[35],0.237
same,glycan array binding signal (z-score),[36],-0.6
same,glycan array binding signal (z-score),[37],0.283
same,glycan array binding signal (z-score),[38],2.85
